ChEMBL document CHEMBL1157539, “Thousands of chemical starting points for antimalarial lead identification” (Nature, 2010)

Tested on: Plasmodium falciparum
Test: GSK_TCMDC: Inhibition of Plasmodium falciparum 3D7 in whole red blood cells, using parasite LDH activity as an index of growth. Test compounds present at 2uM
Format: functional

SMILES	Inhibition [%]
Cc1nnc(Sc2ncnc3scc(-c4ccc(F)cc4)c23)s1	99
Cc1ccccc1C(=O)NC(NC(=S)Nc1ccc([N+](=O)[O-])cc1)C(Cl)(Cl)Cl (centres undefined)	100
O=C(Cc1cccc(Cl)c1)Nc1ccc(N2CCC(NCc3ccc4ncccc4c3)CC2)cc1	81
CCOc1c(CNCCCNc2cc(O)c3ccccc3n2)cc(I)cc1OC	91
COc1ccc(-c2cnc3[nH]cc(-c4ccc(C(=O)O)c(C)c4)c3c2)cn1.O=C(O)C(F)(F)F	99
Br.CC1(C)NC(N)=NC(=N)N1OCc1cccs1	93
CCN1CCN(c2ccc(NC(=O)c3cc4c(C)nn(-c5ccccc5)c4s3)cc2C)CC1	100
Cc1cccc(CN2CCCN(Cc3ccc(C(=O)Nc4ccc(C)c(F)c4)cc3)CC2)c1.O=C(O)C(F)(F)F	85
O=c1cc(NCCCNC2CCCc3c2ccc2ccccc32)[nH]c2ccccc12 (centres undefined)	94
Cl.N#Cc1ccc(-c2ccc(C(=O)Nc3ccc4c(c3)CCN(C3CCC3)CC4)nc2)cc1	99
O=C(NCCNc1ccnc(Nc2ccc(F)cc2)n1)Nc1ccc2c(c1)OCO2	97
Fc1ccc2[nH]c(-c3ccc(-c4ccc(CNCc5ccccc5)cc4)cc3)nc2c1.O=C(O)C(F)(F)F	100
CCCCCN1CCCN(Cc2cccc(NC(=O)c3ccc(Cl)c(Cl)c3)c2)CC1.O=C(O)C(F)(F)F	89
O=CO.O=S1(=O)NCc2ccc(Nc3nccc(Nc4ccc5c(cnn5Cc5ccccc5)c4)n3)cc21	94
Cc1ccccc1C1CCN(C2CCC(NC(=O)c3cc4cc(Cl)ccc4o3)CC2)CC1 (centres undefined)	89
CC(C)(Oc1c(C2CCN(CCCCNC(=O)c3ccc(-c4ccc(C#N)cc4)cc3)CC2)ccc2c1CCCC2)C(N)=O	100
Br.N=C1N=C(N)NC2(CCCCC2)N1OCC1CCCCC1	96
O=C(Nc1cccc(CN2CCCN(Cc3cccc(F)c3)CC2)c1)c1ccc(Cl)c(Cl)c1.O=C(O)C(F)(F)F	85
COc1ccc2ncc(F)c(CCN3CC[C@H](NCc4cc5c(s4)CCCN5)[C@H](O)C3)c2n1.Cl	96
CC(C)CN1CCCN(Cc2cccc(NC(=O)c3ccc(Cl)c(Cl)c3)c2)CC1.O=C(O)C(F)(F)F	91

SMILES	Inhibition [%]
COc1ccc(CN(C)CCCc2ccc(NC(=O)Cc3ccc4nc(-c5ccccc5)ccc4c3)cc2)cc1OC	98
CCN(CCCN1CCCCC1)c1nc(C)cc(Nc2ccc(Cl)cc2)n1	98
Cc1cc(N[C@@H](CC(C)C)C(=O)NCc2cccc(F)c2)nc(NCCc2ccc(F)cc2)n1.O=C(O)C(F)(F)F	90
O=C(O)C(F)(F)F.O=[N+]([O-])c1cccc(CNCC2CCN(Cc3ccc4ccccc4c3)CC2)c1	100
Cc1cc(=O)c2cc(-c3ccc(OC(F)(F)F)cc3)ccc2[nH]1	96
N=C(N)CCN(Cc1ccccc1)c1ccc(Cl)cc1	98
COc1ccc2ccccc2c1CCCCN1CCN(CC(c2ccc(F)cc2)N2CCC(N3CCCC3)CC2)CC1.O=C(O)C(F)(F)F (centres undefined)	99
CC(=O)c1c(Nc2c(C)cc(C)cc2C)oc(C)cc1=O	95
CN1CCN(C(C(=O)NCc2cc(Cl)cc(Cl)c2)c2ccc(NC(=O)Nc3ccccc3)cc2)CC1.O=C(O)C(F)(F)F (centres undefined)	98
Br.CC(C)(C)c1ccc(OCCCON2C(=N)N=C(N)NC2(C)C)c(C(C)(C)C)c1	93
CC1(C)CC(NC(=O)NC2CCN(Cc3ccccc3)CC2)CC(C)(CNC(=O)NC2CCN(Cc3ccccc3)CC2)C1 (centres undefined)	93
Cc1cccc2nc(-c3ccc(-c4ccc(CN5CCCC(N)C5)cc4)s3)[nH]c12.O=C(O)C(F)(F)F (centres undefined)	100
COc1ccc2nccc([C@@H](O)CN3CCC(NC(=O)/C=C/c4ccc(F)c5ccccc45)CC3)c2c1	100
CCCN1CCC(NCc2cn(C)nc2-c2ccc(Oc3ccccc3)cc2)CC1	88
Nc1nc(N)c2c(ccc3c2ccn3Cc2ccc(Cl)cc2)n1	100
O=S1(=O)NC2(CCN(CCc3ccc(Cl)cc3)CC2)Nc2cc(F)cc(F)c21	86
CC(C)(C)c1ccc2[nH]c(-c3ccc(/C=C/C(=O)NCc4cccc(C(F)(F)F)c4)cc3)nc2c1	93
CSC1=NC(C)(C)CC2(CC(c3cccc(C)c3)c3cc(Cl)c(O)cc3O2)N1 (centres undefined)	100
CC(Nc1ncc(-c2ccsc2)c(-c2nccs2)n1)c1ccc2c(c1)OCCO2 (centres undefined)	81
